Hits are enriched below; roughly 2.7% of the tested compounds scored in any of these assays.
TGFb SMAD3 inh: qHTS for Inhibitors of TGF-b; HepG2 CAGA-GFP TGF-b/SMAD3 reporter, GFP fluorescence, 18 h; TGF-beta stimulated, 500 pg/mL final; Potency, µM (top dose mostly 46.1 µM), without a hit: at the highest dose activity, negative = inhibition, hits mostly inhibitors; 1.2% of 410,000 active; further: on the % scale 0 is the no-effect control and ±100 the full control effect; nearly all actives have a fitted effect of over 65% in size
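Per well, imaged GFP fluorescence of HEPG2 CAGA-GFP cells gives the signal; cells get compound, then TGF-beta (500 pg/mL final), 18 h at 37 degrees C; %Activity versus -TGF-beta and +DMSO controls.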
ATXN viability: Viability Counterscreen for Primary qHTS for Inhibitors of ATXN expression | S2 cells (HEK-293 line with an ATXN2-luciferase reporter) viability, CellTiter-Fluor protease fluorescence, 24 h | Potency, µM (series often up to 56.7 µM), hits mostly cytotoxic | 0.49% of 400,000 active | AID 651635, 2014; further: nearly all actives have a fitted effect of over 40% in size
ATXN2 expr inh: Primary qHTS for Inhibitors of ATXN expression; 0.72% of 360,000 active; AID 1745845, 2022; Potency, µM (series often up to 57 µM), without a hit: at the top dose activity change, negative = inhibition, usual class: inhibitors; HEK-293 ATXN2-luciferase reporter, luminescence, 24 h; further: on the % scale 0 is the no-effect control and ±100 the full control effect; nearly all actives have a fitted effect of over 55% in size
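qHTS (up to 57 uM final) was run with 24 h compound exposure of reporter cells at 37 °C. Each well was multiplexed: SteadyGlo luminescence measured ATXN2-luciferase expression after a fluorogenic Gly-Phe-AFC viability readout (25 uM final).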
HepG2 tox: qHTS for Inhibitors of TGF-b: Cytotox Counterscreen; HepG2 CAGA-GFP viability, ATP luminescence, 18 h; Potency, µM (titrated, usually from 46.1 µM), for the others: at the highest dose activity change, negative = cytotoxicity, usual class: cytotoxic; 0.76% of 410,000 active
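CellTiter-Glo luminescence gave cytotoxicity after 18 hours at 37 degrees C. The cells were HepG2 CAGA-GFP in 1% FBS DMEM, stimulated with 500 pg/mL TGF-beta after compound addition. %Activity was normalised to no-cell wells (complete cell-killing) and DMSO (no toxicity), and curves were fitted and classified.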
12-LOX inh: Primary qHTS assay for inhibitors of human arachidonate 12S-lipoxygenase (ALOX12): Round 2 | Polyunsaturated fatty acid lipoxygenase ALOX12 (Homo sapiens), P18054 | purified 12hLO, xylenol orange hydroperoxide absorbance | Potency, µM (highest dose often 108 µM), inactives show top-dose activity change, negative = inhibition, actives largely listed as inhibitors | 1.1% of 580,000 active | AID 1671190, 2021; further: on the % scale 0 is the no-effect control and ±100 the full control effect
Target sequence (P18054 whole entry, looked up): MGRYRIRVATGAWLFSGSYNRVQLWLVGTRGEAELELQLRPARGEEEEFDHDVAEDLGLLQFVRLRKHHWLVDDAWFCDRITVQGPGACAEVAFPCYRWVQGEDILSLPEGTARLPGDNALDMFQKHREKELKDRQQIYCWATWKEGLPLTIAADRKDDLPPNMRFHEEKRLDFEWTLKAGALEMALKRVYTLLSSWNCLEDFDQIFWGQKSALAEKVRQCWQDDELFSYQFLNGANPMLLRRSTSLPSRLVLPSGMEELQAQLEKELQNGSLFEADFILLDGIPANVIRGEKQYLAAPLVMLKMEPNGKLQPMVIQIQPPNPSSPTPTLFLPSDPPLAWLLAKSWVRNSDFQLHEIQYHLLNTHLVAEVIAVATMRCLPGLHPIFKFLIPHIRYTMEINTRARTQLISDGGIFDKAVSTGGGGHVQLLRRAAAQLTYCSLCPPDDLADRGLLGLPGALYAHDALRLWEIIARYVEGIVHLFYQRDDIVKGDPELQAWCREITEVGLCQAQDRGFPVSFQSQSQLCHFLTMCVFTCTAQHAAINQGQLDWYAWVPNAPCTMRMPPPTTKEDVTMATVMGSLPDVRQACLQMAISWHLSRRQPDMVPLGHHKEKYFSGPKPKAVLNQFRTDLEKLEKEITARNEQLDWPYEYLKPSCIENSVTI
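Purified human 12hLO (150 nM final) in 25 mM Hepes, 0.01% Triton X-100, pH 7.0 was preincubated 15 min at room temperature with compound. Then 40 uM arachidonic acid was added, 30 min. Hydroperoxide was read by Fe-XO absorbance ratio 573/405 nm.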
Active calls of the source: *; ! = not confirmed by another sample; [ ] = dose if it differs, or a comment. The call rests on the fitted dose curve; in most records, active means well fitted curve in the direction sought with a large enough effect; inconclusive means small, poorly fitted or top-dose-only effect, or another doubt; inactive means no such curve, though single readings can be large; an effect the other way counts as inactive or inconclusive. Potency means the concentration at half of the fitted maximal effect.

For O=c1[nH]c(N/N=C\c2ccc3c(c2)OCO3)nc2ccccc12 the results were TGFb SMAD3 inh 0%, ATXN viability inactive, ATXN2 expr inh 12%, HepG2 tox -21% and 12-LOX inh inconclusive.
Nc1ncnc(Sc2ccccc2)c1[N+](=O)[O-] was read as TGFb SMAD3 inh -26%, ATXN viability inactive, ATXN2 expr inh 28%, HepG2 tox 7% and 12-LOX inh -5%.
`Cc1cccc(NC(=O)c2cc(C)nc3ccccc23)c1` gave TGFb SMAD3 inh -2%, ATXN viability inactive, ATXN2 expr inh -13%, HepG2 tox -4% and 12-LOX inh -15%.
For Cc1ccc2sc(N(Cc3cccnc3)C(=O)CCS(=O)(=O)c3ccccc3)nc2c1C the results were TGFb SMAD3 inh 0%, HepG2 tox -40% and 12-LOX inh inconclusive.
For Cc1ccc2c(CN(C)Cc3ccc(OC(F)F)cc3)cc(=O)oc2c1C the results were TGFb SMAD3 inh -29%, ATXN viability inactive, ATXN2 expr inh -27%, HepG2 tox 13µM* and 12-LOX inh -1%.
For CNC(=O)/C(C#N)=C/c1c(N(Cc2ccccc2)Cc2ccccc2)nc2c(C)cccn2c1=O the results were TGFb SMAD3 inh 13µM*, ATXN viability inconclusive, ATXN2 expr inh -7%, HepG2 tox 6% and 12-LOX inh -14%.
For CSc1ccc(-c2nc3cnccn3c2Nc2ccc3c(c2)OCO3)cc1 the results were TGFb SMAD3 inh 5µM*, ATXN viability inactive, ATXN2 expr inh 5% and HepG2 tox -36%.
Screening CC(C)C[C@H](NC(=O)c1nc[nH]c1C(=O)NCC(=O)OCc1ccccc1)C(=O)OCc1ccccc1 returned TGFb SMAD3 inh inconclusive, ATXN viability inactive, ATXN2 expr inh -24%, HepG2 tox -12% and 12-LOX inh 0%.
`CCOc1ccc(C(=O)N2CCS(=O)CC2)cc1OC` gave 12-LOX inh -51%.
`CC[n+]1c(/C=C2\C=C(C)CC(C)(C)C2)sc2ccccc21` gave TGFb SMAD3 inh 10µM*, ATXN viability inconclusive, ATXN2 expr inh inconclusive, HepG2 tox -30% and 12-LOX inh inconclusive.
For CNC[C@H](O)c1ccc(O)c(O)c1 the results were TGFb SMAD3 inh -4%, ATXN viability inactive, ATXN2 expr inh inconclusive, HepG2 tox -26% and 12-LOX inh 1.4µM*!.
Cc1ccc(/C=C/C(=O)c2cccs2)cc1 was read as 12-LOX inh -4%.
`CCc1ccc(CNC(=O)c2cc3cc(C)ccc3[nH]2)cc1` gave 12-LOX inh 35µM*.
CC(=O)Nc1ccc2nc(-c3ccncc3)[nH]c2c1 was read as TGFb SMAD3 inh 0%, ATXN viability inactive, ATXN2 expr inh 1%, HepG2 tox -8% and 12-LOX inh 2%.
Screening O=C(Nc1ccc(-n2cccn2)c(F)c1)C1CCCN1C(=O)c1ccco1 (configuration not stated) returned 12-LOX inh 16%.
`CCCc1cc(=O)[nH]c(SCC(=O)Nc2sc3c(c2C#N)CCC(C)C3)n1` (configuration not stated) gave TGFb SMAD3 inh -20%, ATXN viability inactive, ATXN2 expr inh 0%, HepG2 tox 1% and 12-LOX inh 40µM*.
Screening Cc1ccc(S(=O)(=O)/N=C2\C=C(Nc3cccc(C(=O)O)c3)C(=O)c3ccccc32)c(C)c1 returned TGFb SMAD3 inh 13µM*, ATXN2 expr inh 32µM*, HepG2 tox 16µM* and 12-LOX inh inconclusive.
For CCn1c2ccccc2c2cc(CN3CCN(Cc4ccc(Br)cc4)CC3)ccc21 the results were TGFb SMAD3 inh inconclusive, HepG2 tox 11µM* and 12-LOX inh inconclusive.
For CCC1(C)Nc2ccccc2C(=O)N1O (configuration not stated) the results were TGFb SMAD3 inh 12%, ATXN viability inactive, ATXN2 expr inh -11%, HepG2 tox -17% and 12-LOX inh 0.63µM*.
`CN(C)S(=O)(=O)c1cccc2c1C(=O)c1ccccc1C2=O` gave TGFb SMAD3 inh 0%, ATXN viability inactive, ATXN2 expr inh 6%, HepG2 tox -15% and 12-LOX inh -16%.
CCOc1ccccc1NC(=O)Cn1nnc(C(=O)NCc2ccccc2)c1N was read as 12-LOX inh -9%.
For CS(=O)(=O)c1nc([N+](=O)[O-])nn1CCCc1ccccc1 the results were TGFb SMAD3 inh inconclusive, ATXN2 expr inh inconclusive and HepG2 tox -187%.
COc1cc(C=c2c3ccccc3n3c2cc(-c2ccccc2)[n+]3C)cc(OC)c1OC was read as TGFb SMAD3 inh inconclusive, ATXN viability inconclusive, ATXN2 expr inh inconclusive, HepG2 tox -34% and 12-LOX inh inconclusive.
COc1ccccc1Nc1nc(C)cs1 was read as TGFb SMAD3 inh 5%, ATXN viability inactive, ATXN2 expr inh 24%, HepG2 tox 13% and 12-LOX inh inconclusive.
CCCOc1ccc(C(=O)N2CCC(c3nc4ccccc4s3)CC2)cc1 was read as TGFb SMAD3 inh inconclusive, ATXN viability inactive, ATXN2 expr inh -10%, HepG2 tox -12% and 12-LOX inh -27%.
CCn1c(C(=O)NCc2ccccc2Br)cc2oc3ccccc3c21 was read as TGFb SMAD3 inh 41%, ATXN viability inactive, ATXN2 expr inh 57%, HepG2 tox 13µM* and 12-LOX inh -10%.
Screening CCc1cc(=O)n(CC(=O)Nc2cccc(NC(C)=O)c2)c(-n2nc(C)cc2C)n1 returned 12-LOX inh 6%.
For O=C1NC(Cc2ccc(O)cc2)c2nc3cc(F)ccc3c(=O)n2-c2cc3ccccc3cc21 (configuration not stated) the results were TGFb SMAD3 inh 20µM*, ATXN viability inconclusive, ATXN2 expr inh inconclusive, HepG2 tox -21% and 12-LOX inh 0%.
CCc1oc2ccccc2c1C(=O)c1cc(I)c(O)c(I)c1 was read as ATXN viability inactive, ATXN2 expr inh 5% and 12-LOX inh 13µM*.
CSCCC(NS(=O)(=O)c1cccs1)C(=O)Nc1ccc(C)c(Cl)c1 (configuration not stated) was read as TGFb SMAD3 inh -1%, ATXN viability inconclusive, ATXN2 expr inh -13%, HepG2 tox -14% and 12-LOX inh 50µM*.
`O=C(Cc1ccccc1)Nc1sc2c(c1C(=O)Nc1ccc(Cl)cc1)CCCC2` gave TGFb SMAD3 inh inconclusive, HepG2 tox -21% and 12-LOX inh 16µM*.
CCOC(=O)c1nn(-c2ccccc2)c(=O)c2c(NC(C)=O)scc12 was read as TGFb SMAD3 inh 2%, ATXN viability inactive, ATXN2 expr inh -24%, HepG2 tox 3.2µM* and 12-LOX inh -14%.

Bioassay records (PubChem BioAssay)
